This note sets out measurements from ChEMBL document CHEMBL1961873, “Compounds: GSK PKIS; Assays: Nanosyn kinase panel” (2012).

Test [1] addresses Dual specificity protein kinase CLK3 (Homo sapiens) (UniProt P49761). Conditions: at 1 µM.
The target of test [2] is Dual specificity tyrosine-phosphorylation-regulated kinase 1A (Homo sapiens) (UniProt Q13627). The note with it: at 0.1 µM.
Test [3] shares this target. Conditions: at 1 µM.
Test [4] deals with Dual specificity tyrosine-phosphorylation-regulated kinase 1B (Homo sapiens) (UniProt Q9Y463). Conditions: at 0.1 µM.
For test [5] the target is unchanged. The note with it: at 1 µM.
Test [6] addresses T1, Dual specificity tyrosine-phosphorylation-regulated kinase 2 (Homo sapiens) (UniProt Q92630).
T1 sequence (whole entry): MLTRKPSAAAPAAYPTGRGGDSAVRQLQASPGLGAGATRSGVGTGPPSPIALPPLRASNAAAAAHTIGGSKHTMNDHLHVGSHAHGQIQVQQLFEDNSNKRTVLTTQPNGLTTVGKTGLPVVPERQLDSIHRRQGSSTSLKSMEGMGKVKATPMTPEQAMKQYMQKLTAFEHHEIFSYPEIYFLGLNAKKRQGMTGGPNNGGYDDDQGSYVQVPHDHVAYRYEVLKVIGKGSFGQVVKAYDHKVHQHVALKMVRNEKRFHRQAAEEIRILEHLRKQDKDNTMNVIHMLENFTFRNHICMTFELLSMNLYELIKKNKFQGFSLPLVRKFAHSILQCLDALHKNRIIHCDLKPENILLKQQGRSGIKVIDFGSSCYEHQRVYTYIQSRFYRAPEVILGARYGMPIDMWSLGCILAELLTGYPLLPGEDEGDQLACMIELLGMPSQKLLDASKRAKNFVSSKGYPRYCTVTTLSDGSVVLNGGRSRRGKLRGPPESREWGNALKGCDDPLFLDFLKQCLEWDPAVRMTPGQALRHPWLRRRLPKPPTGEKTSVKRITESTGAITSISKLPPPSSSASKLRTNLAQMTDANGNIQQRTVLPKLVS
Conditions: at 0.1 µM.

The target in test [7] is T1, Dual specificity tyrosine-phosphorylation-regulated kinase 2 (Homo sapiens). The note with it: at 1 µM.
The target of test [8] is Glycogen synthase kinase-3 alpha (Homo sapiens) (UniProt P49840). The note with it: at 0.1 µM.
Test [9] shares this target. The note with it: at 1 µM.
Test [10] has as its target Glycogen synthase kinase-3 beta (Homo sapiens) (UniProt P49841). The note with it: at 0.1 µM.
For test [11] the target is unchanged. The note with it: at 1 µM.
Test [12] concerns the target Homeodomain-interacting protein kinase 1 (Homo sapiens) (UniProt Q86Z02). The note with it: at 0.1 µM.
Test [13] shares this target. Conditions: at 1 µM.
Test [14] concerns the target T2, Homeodomain-interacting protein kinase 4 (Homo sapiens) (UniProt Q8NE63).
T2 sequence (whole entry): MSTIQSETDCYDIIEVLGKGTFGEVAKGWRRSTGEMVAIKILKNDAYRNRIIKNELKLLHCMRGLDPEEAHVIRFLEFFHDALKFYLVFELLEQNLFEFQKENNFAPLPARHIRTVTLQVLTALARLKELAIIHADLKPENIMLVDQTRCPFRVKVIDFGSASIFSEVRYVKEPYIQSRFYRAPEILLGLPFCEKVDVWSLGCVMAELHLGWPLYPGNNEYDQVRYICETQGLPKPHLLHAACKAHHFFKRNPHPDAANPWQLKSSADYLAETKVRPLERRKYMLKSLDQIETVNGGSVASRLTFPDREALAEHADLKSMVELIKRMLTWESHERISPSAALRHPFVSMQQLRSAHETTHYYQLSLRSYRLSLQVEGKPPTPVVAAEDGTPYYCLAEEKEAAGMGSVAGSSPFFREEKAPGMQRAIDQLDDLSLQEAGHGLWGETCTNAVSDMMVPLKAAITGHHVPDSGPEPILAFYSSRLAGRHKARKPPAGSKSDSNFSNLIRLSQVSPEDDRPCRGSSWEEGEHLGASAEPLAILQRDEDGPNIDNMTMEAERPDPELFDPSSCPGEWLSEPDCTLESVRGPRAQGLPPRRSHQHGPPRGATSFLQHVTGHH
The note with it: at 0.1 µM.

For test [15], the target named is T2, Homeodomain-interacting protein kinase 4 (Homo sapiens). The note with it: at 1 µM.
In test [16] the target is Mitogen-activated protein kinase 9 (Homo sapiens) (UniProt P45984). Conditions: at 0.1 µM.
The target is the same in test [17]. Conditions: at 1 µM.
Test [18] addresses Mitogen-activated protein kinase 1 (Homo sapiens) (UniProt P28482). Conditions: at 0.1 µM.
The target is the same in test [19]. Conditions: at 1 µM.
For test [20], the target named is Mitogen-activated protein kinase 3 (Homo sapiens) (UniProt P27361). The note with it: at 0.1 µM.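 Further: each value is a mean inhibition figure.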
Chain of Mitogen-activated protein kinase 3 (Homo sapiens) (P27361 whole entry): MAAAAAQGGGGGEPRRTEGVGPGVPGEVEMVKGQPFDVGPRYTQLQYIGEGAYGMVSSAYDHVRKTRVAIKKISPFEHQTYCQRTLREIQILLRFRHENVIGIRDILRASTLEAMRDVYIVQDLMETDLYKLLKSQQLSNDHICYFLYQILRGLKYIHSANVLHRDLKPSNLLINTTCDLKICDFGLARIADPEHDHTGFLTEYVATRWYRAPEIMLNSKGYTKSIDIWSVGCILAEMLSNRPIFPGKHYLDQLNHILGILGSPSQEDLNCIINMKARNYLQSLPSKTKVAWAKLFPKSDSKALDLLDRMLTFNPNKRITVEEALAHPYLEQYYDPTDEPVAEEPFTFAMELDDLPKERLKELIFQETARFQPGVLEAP

Chain of Dual specificity protein kinase CLK3 (Homo sapiens) (P49761 whole entry, looked up): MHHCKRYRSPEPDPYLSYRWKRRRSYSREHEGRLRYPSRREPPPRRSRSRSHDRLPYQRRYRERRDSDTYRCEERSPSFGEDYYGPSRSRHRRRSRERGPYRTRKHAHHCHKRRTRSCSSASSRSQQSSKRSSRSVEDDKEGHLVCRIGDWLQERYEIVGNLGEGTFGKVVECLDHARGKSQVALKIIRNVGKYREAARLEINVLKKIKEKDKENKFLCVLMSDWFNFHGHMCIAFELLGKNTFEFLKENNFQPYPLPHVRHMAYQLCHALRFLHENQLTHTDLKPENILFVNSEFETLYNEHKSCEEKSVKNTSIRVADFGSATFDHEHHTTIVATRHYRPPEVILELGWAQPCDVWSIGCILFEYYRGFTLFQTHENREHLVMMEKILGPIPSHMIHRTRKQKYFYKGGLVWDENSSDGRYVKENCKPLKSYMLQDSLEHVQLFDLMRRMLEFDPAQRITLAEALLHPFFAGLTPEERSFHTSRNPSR
Chain of Mitogen-activated protein kinase 9 (Homo sapiens) (P45984 whole entry, looked up): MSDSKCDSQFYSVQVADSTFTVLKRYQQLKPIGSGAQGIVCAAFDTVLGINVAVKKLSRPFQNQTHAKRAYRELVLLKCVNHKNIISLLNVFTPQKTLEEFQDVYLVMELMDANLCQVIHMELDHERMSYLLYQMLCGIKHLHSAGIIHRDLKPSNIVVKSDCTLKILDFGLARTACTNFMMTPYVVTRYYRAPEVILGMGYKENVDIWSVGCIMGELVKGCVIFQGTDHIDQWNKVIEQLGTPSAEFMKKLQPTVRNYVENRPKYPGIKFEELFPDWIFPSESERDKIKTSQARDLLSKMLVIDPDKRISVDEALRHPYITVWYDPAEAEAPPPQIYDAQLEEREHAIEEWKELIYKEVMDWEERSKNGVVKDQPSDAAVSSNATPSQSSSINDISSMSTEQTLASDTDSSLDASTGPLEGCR
Chain of Homeodomain-interacting protein kinase 1 (Homo sapiens) (Q86Z02 whole entry, looked up): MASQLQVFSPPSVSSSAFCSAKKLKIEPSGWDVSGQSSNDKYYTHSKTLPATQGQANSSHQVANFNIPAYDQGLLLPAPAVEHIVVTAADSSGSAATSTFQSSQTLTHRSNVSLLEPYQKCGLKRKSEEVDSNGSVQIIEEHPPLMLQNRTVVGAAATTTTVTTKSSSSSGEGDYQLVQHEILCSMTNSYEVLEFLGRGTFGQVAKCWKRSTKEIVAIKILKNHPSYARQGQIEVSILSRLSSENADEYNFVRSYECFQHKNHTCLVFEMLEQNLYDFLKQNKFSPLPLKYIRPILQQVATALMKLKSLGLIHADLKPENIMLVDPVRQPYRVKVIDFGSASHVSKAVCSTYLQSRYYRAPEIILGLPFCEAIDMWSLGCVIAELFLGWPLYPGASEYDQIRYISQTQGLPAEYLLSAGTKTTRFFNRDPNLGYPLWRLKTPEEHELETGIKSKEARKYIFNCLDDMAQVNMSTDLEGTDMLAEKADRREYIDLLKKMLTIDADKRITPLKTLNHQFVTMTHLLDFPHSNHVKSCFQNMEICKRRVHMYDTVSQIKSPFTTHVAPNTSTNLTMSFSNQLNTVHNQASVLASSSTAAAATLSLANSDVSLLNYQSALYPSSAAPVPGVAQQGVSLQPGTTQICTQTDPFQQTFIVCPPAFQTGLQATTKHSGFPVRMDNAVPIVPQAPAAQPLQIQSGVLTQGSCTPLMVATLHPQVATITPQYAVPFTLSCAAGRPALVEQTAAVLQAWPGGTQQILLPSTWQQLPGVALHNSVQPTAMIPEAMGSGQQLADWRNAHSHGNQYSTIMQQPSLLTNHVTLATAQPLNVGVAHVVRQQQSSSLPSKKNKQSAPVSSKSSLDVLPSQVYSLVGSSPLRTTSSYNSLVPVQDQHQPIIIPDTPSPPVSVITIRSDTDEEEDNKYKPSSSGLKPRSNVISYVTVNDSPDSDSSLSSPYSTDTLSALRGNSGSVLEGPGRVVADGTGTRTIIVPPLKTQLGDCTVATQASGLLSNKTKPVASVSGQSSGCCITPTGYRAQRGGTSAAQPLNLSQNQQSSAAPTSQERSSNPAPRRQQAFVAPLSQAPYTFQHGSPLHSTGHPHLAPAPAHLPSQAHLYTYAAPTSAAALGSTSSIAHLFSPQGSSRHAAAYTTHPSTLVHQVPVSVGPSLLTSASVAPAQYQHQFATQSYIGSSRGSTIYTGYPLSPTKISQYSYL
Chain of Glycogen synthase kinase-3 alpha (Homo sapiens) (P49840 2-483 limits assumed): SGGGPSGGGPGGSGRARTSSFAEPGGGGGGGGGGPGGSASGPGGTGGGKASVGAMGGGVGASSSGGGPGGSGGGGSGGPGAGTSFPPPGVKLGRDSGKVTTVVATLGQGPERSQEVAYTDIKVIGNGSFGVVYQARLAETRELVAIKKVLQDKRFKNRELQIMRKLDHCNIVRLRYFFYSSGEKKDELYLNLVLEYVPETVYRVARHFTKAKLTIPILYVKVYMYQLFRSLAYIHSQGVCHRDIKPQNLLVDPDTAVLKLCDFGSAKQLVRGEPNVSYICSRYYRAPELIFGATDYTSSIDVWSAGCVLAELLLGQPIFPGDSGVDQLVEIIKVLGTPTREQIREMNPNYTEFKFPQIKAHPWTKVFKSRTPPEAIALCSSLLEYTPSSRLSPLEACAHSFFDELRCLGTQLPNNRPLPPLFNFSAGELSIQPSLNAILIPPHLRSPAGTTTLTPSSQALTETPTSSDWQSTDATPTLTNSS
Chain of Glycogen synthase kinase-3 beta (Homo sapiens) (P49841 whole entry, looked up): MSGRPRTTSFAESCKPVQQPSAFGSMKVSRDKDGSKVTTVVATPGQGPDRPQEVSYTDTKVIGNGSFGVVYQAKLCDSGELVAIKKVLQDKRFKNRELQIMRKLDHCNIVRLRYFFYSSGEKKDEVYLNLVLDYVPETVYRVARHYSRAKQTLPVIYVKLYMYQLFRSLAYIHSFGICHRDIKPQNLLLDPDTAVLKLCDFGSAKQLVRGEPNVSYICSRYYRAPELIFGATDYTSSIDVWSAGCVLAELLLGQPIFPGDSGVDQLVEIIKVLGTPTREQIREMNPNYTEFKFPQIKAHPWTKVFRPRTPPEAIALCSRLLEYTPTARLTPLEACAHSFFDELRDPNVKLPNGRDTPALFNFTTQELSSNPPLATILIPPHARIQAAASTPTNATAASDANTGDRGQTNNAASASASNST
Chain of Mitogen-activated protein kinase 1 (Homo sapiens) (P28482 whole entry): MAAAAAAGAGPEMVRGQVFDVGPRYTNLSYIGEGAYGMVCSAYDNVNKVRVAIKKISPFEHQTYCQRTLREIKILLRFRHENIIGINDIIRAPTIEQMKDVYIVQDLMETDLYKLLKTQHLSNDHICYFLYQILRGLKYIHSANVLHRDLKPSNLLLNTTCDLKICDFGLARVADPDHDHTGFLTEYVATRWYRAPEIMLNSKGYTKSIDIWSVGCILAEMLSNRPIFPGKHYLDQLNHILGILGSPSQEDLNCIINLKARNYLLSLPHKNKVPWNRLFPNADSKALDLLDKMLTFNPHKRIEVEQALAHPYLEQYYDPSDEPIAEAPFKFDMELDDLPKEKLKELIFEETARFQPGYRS
Chain of Dual specificity tyrosine-phosphorylation-regulated kinase 1B (Homo sapiens) (Q9Y463 whole entry, looked up): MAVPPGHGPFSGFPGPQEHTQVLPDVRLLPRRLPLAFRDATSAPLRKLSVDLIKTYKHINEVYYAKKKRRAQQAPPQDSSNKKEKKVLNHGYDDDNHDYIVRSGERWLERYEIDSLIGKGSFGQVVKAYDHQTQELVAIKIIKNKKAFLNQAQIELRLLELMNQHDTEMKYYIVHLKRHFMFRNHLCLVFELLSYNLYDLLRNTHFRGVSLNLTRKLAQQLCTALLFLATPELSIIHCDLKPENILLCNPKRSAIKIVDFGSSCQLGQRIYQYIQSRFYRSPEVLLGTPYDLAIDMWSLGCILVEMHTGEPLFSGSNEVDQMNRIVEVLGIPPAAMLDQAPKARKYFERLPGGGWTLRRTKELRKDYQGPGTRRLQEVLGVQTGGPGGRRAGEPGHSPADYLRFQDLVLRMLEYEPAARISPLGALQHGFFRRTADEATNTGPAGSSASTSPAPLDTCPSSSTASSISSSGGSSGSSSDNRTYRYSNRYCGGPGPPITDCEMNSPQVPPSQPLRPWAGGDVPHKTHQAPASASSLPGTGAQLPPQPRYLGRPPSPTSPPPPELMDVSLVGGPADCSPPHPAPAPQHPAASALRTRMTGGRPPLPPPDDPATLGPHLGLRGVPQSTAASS

For orientation: inhibition means the relative decrease from the control value, in per cent. Turning to `Fc1ccc(-c2cc(-c3c[nH]nc3-c3ccccn3)ccn2)cc1`, the inhibition in [1] was 0.54%; in test [2] it was 2.96%; in [3] it was 5.69%; in test [4], -1.65%; in test [5], -0.27%; in test [6], 3.36%. The inhibition in [7] was found to be 4.06%; in test [8], 2.14%; in [9], 2.16%; in test [10], 1.39%; in test [11], 2.88%; in [12], 1.57%. Moreover, the inhibition was 0.95% in test [13]; 1.68% in test [14]; 4.16% in test [15]; 3.65% in test [16]; 11.3% in test [17]; 6.73% in [18]. In addition, the inhibition in [19] was 5.51%; in [20] it was 6.42%.
With `Nc1ncc(-c2cccc(S(N)(=O)=O)c2)c2scc(-c3ccc(F)c(Cl)c3)c12`, the inhibition in test [1] is 0.34%; in test [2], 2.01%; in test [3], 3.66%; in [4], -0.65%; in test [5], 0.74%; in test [6], 3.42%. The inhibition in test [7] was 2.46%; in test [8] it was 3.06%; in test [9], 4.87%; in [10], 2.78%; in test [11], 3.65%; in test [12] it was 0.64%. Also, the inhibition in test [13] worked out at 3.02%; in [14] it was 1.4%; in test [15] it was 4.49%; in test [16], 2.92%; in [17] it was 20.5%; in test [18] it was 6.27%. For the same compound, the inhibition in [19] was determined as 7.98%; in [20], 3.4%.
In the case of `COc1ccc(-c2nn3ncccc3c2-c2ccnc(Nc3ccc4c(c3)OCCO4)n2)cc1`, the inhibition was -0.46% in test [1]; -0.47% in test [2]; -2.81% in [3]; -0.35% in test [4]; -3.65% in test [5]; 0.08% in test [6]. Also, the inhibition in test [7] was -3.08%; in [8], 0.99%; in [9] it was 2.53%; in test [10], -0.07%; in [11], 5.33%; in [12], -7.34%. Besides, the inhibition was -0.07% in [13]; 0.08% in test [14]; -1.16% in test [15]; 13% in [16]; 64.6% in test [17]; -0.01% in test [18]. Besides, the inhibition in test [19] turned out to be 0.95%; in [20] it was 3.56%.
For the compound `CCn1c(-c2nonc2N)nc2ccccc21`, the inhibition in test [1] stood at 2.22%; in test [2], 1.62%; in test [3], 14.6%; in test [4], 1.02%; in [5], 7.36%; in [6] it was 2.66%. For the same compound, the inhibition in test [7] is 5.28%; in test [8], 3.32%; in test [9] it was 24%; in test [10] it was 3.21%; in test [11] it was 17.4%; in [12], 1.47%. Further, the inhibition in test [13] stood at 4.99%; in test [14], 1.45%; in test [15] it was 4.14%; in test [16], 3.53%; in test [17], 2.53%; in [18], 1.93%. Moreover, the inhibition in test [19] turned out to be 3.93%; in test [20], 3.48%.
Consider `COc1ccc(-c2oc3ncnc(N)c3c2-c2ccc(NC(=O)Nc3cc(C(F)(F)F)ccc3F)cc2)cc1`, for which the inhibition in test [1] was 4.8%; in test [2] it was 0.67%; in test [3], 2.07%; in [4], -0.07%; in [5] it was 2.26%; in test [6], 1.92%. Further, the inhibition came out at 5.52% in test [7]; 3.93% in test [8]; 17.3% in [9]; 3.17% in test [10]; 15.2% in [11]; 13.5% in test [12]. The inhibition was 62% in [13]; 68.7% in [14]; 88.8% in [15]; 7.38% in [16]; 19.9% in test [17]; 7.13% in test [18]. Further, the inhibition in [19] came to 6.23%; in [20], 3.48%.
Take `[O-][S+]1CCN(Cc2ccc(-c3ccc4ncnc(Nc5ccc(OCc6cccc(F)c6)c(Cl)c5)c4c3)o2)CC1`: the inhibition was 1.25% in test [1]; 4.05% in [2]; 3.96% in [3]; 0.06% in [4]; 1.57% in test [5]; 4.92% in [6]. Further, the inhibition was 4.13% in test [7]; 3.26% in test [8]; 5.28% in test [9]; 3.06% in [10]; 4.76% in [11]; -2.75% in test [12]. The inhibition in test [13] turned out to be 1.62%; in test [14], 0.28%; in test [15], 0.6%; in test [16], 3.35%; in test [17] it was 1.33%; in [18] it was 7.21%. The inhibition in test [19] is 6.45%; in test [20], 5.68%.
Regarding `NS(=O)(=O)c1ccc(N/N=C2\C(=O)Nc3ccc4ncccc4c32)cc1`, the inhibition worked out at 15% in [1]; 18.6% in test [2]; 61.6% in [3]; 13% in test [4]; 54.8% in test [5]; 6.76% in [6]. Moreover, the inhibition was 35.7% in test [7]; 55.3% in test [8]; 80.9% in test [9]; 53.5% in test [10]; 80.2% in test [11]; 19.7% in [12]. Besides, the inhibition in test [13] was determined as 64.7%; in test [14], 6.71%; in test [15], 40%; in test [16] it was 6.07%; in [17] it was 33.7%; in test [18], 14.9%. In addition, the inhibition in [19] worked out at 55.5%; in test [20] it was 6.45%.
